The record followed here is PubChem BioAssay AID2401 (Southern Research Specialized Biocontainment Screening …, 2010).

Hit rate of the full screen: of about 2,200 compounds, about 530 (24%) were called active.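 The calls were made as follows: active = inhibition above a set limit at one or more concentrations of the dose series; inactive = inhibition under that limit at every dose.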 Not all results are given here. Results with a measured potency or affinity are listed apart.

The experiment in a line: S. Typhimurium nonspecific reporter signal inhibition – Salmonella Typhimurium, GFP fluorescence, counter-screen for PhoP regulon inhibitor project, dose response (AID 2401).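 Also: S. typhimurium with Mg-insensitive nmpC-GFP reporter grown at 10 µM Mg2+; drop in reporter fluorescence reflects general culture growth inhibition.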 Particulars: 4 h; series mostly up to 150 µM; inhibition: at the top concentration.
As for `Cc1ccc2nc(SCC(=O)c3c(C)[nH]c4ccccc34)[nH]c2c1`, the inhibition (as a rule, the change of the read-out against control, counted positive when it falls) is 30.9% (inactive).
To `CN(CCO)Cc1csc2ccc(Br)cc12` belongs -7.08% (inactive).
As to `CCNC(=O)NC1(C(=O)Nc2ccc3c(c2)OCCO3)CCCCC1`, the “inhibition” value is -29.3% (inactive).
`CC1=CC(C)(C)n2c(O)c(C3=NC(=S)NC3=O)c3cc(OC(=O)c4cccc5ccccc45)cc1c32`: the “inhibition” value is -11.6% (inactive).
Under `CCOC(=O)C1CCCN(S(=O)(=O)c2ccc(Br)c(OC)c2)C1` (centres undefined) stands 0.83% (inactive); under `O=C(c1ccc2nc(N3CCOCC3)sc2c1)N1CCC(Cc2ccccc2)CC1`, -16.1% (inactive); under `O=C(CCc1ccccc1)Nc1nc2ccc(S(=O)(=O)N3CCOCC3)cc2s1`, 25.6% (inactive).
Under `CN1CCN(S(=O)(=O)c2ccc(-c3ccccc3)cc2)CC1` stands -28.3% (inactive).
Take `CCC1C2CN(C(C)=O)CC=C2C(C#N)=C(N)C1(C#N)C#N` (centres undefined): the “inhibition” value is 3.63% (inactive).
To `CN(C)CCNc1nc(-c2ccccc2)nnc1C(F)(F)F` belongs -3.73% (inactive); to `Cc1cc(NCCN2CCOCC2)n2ncc(-c3ccccc3)c2n1`, -15.6% (inactive).
Under `Nc1c(-c2ccccc2Cl)cnn1-c1cccc([N+](=O)[O-])c1` stands -8.16% (inactive); under `N#Cc1ccc(C(c2nnnn2CCc2ccccc2)N2CCCCCC2)cc1` (centres undefined), -1.07% (inactive).
Under `NC(=O)c1ccccc1NC(=O)/C=C/C(=O)O` stands -8.68% (inactive); under `O=C(Cc1cccs1)Nc1nc2c(s1)CCCC2`, -24.8% (inactive); under `COc1ccc([N+](=O)[O-])cc1N(CC(O)Cn1nnc2ccccc21)S(=O)(=O)c1ccc(C)cc1` (centres undefined), -42.2% (inactive).
With `Cc1cccc(NC(=O)c2ccc(Cn3cc(C(F)(F)F)ccc3=O)cc2)c1`, the “inhibition” value is 7.69% (inactive).
As to `O=C(O)/C=C/C(=O)Nc1cccc(C(F)(F)F)c1`, the “inhibition” value was -19.4% (inactive).
To `NS(=O)(=O)c1ccc(Nc2nc(-c3ccc(O)cc3)cs2)cc1` belongs -18.4% (inactive); to `COCc1cc(C)nc(N2CCc3ccccc32)c1C#N`, -22.8% (inactive); to `O=C(CSc1nnc(Cc2ccccc2)o1)NCCc1ccccc1`, -24.4% (inactive).
Regarding `CCn1c(=N)n(CC(O)c2ccccc2)c2ccccc21` (centres undefined), the “inhibition” value was -16% (inactive).
Under `Cc1ccccc1OCCCCCn1ccnc1` stands -17% (inactive).
On to `COc1ccc(C(=O)NCCC2=CCCCC2)cc1OC`, for which the “inhibition” value is 5.91% (inactive).
For `C1=C(CCNc2ncnc3c2[nH]c2ccccc23)CCCC1`, the “inhibition” value was 26.4% (inactive).
Under `Cc1nc2ccccc2c(=O)n1/N=C/c1ccc(N(C)C)cc1` stands -15.2% (inactive).
`COc1cccc(Nc2nc(-c3sc(NC(=O)c4ccco4)nc3C)cs2)c1`: the “inhibition” value is 25.7% (inactive).
Regarding `O=C(NCCNS(=O)(=O)c1cccc(C(F)(F)F)c1)c1cc(OCC(F)(F)F)ccc1OCC(F)(F)F`, the “inhibition” value was -2.55% (inactive).
Under `CCOC(=O)C1CCCN(C(=O)Cc2ccc(Cl)cc2)C1` (centres undefined) stands -20.2% (inactive); under `NC(=NCc1ccc2c(c1)OCO2)NC(=O)c1ccccc1`, 36.3% (inactive).
Under `COc1ccc(-c2nc3ncccc3n2O)cc1` stands -18.4% (inactive); under `O=C(CSc1nccc(=O)[nH]1)N1c2ccccc2CCc2ccccc21`, 1.74% (inactive); under `O=C(CSC1CC(=O)N(CCc2ccccc2)C1=O)Nc1cccc(Cl)c1` (centres undefined), 9.92% (inactive).
To `COc1ccc(NC2=NC3(CCCCC3)N=C(N)N2)cc1` belongs -8.53% (inactive).
Turning to `CC(C)c1ccc(NC(=O)Nc2cc3sccc3n2C)cc1`, the “inhibition” value was 22.1% (inactive).
For the molecule `CCOC(=O)C1CCCN(C(=O)c2sc3nc(C)nc(N4CCOCC4)c3c2C)C1` (centres undefined), the “inhibition” value was -24.6% (inactive).
On to `CCn1c(Cc2ccccc2)nnc1SCC(=O)Nc1nc(C)c(C)s1`, for which the “inhibition” value was -12.1% (inactive).
In the case of `OC1(c2cccc(C(F)(F)F)c2)CCN(c2ncnc3c2[nH]c2ccccc23)CC1`, the “inhibition” value was 15.2% (inactive).
Under `Cc1ccc(Oc2nnc(-c3ccccc3)c3ccccc23)cc1` stands 3.31% (inactive); under `NC(=O)c1oc2ccccc2c1NC(=O)CN1CCCCC1`, -2.53% (inactive); under `O=C(CN1CCCc2ccccc21)N/N=C/c1c(O)ccc2ccccc12`, 38.1% (inactive).
As for `Nc1ccc(S(=O)(=O)Nc2ccc(Cl)nn2)cc1`, the “inhibition” value was 15.9% (inactive).
In the case of `O=C(Nc1cccc(-c2cn3cccnc3n2)c1)c1ccco1`, the “inhibition” value was -21.2% (inactive).
Regarding `CCOCCCNC(=S)Nc1cc(C)cc(C)c1`, the “inhibition” value was -3.38% (inactive).
Under `O=C(CCNS(=O)(=O)c1cccc2nsnc12)Nc1ccc2c(c1)OCCO2` stands -13.2% (inactive); under `O=c1[nH]c(CN2CCCCC2)nc2ccccc12`, -18.8% (inactive); under `Cc1cc(C(C)c2ccccc2)c(O)c(CN2CCOCC2)c1C` (centres undefined), 16.5% (inactive).
To `c1cncc(-c2nc(N3CCOCC3)c3ccccc3n2)c1` belongs -13.2% (inactive).
Under `c1ccc(COc2cccc(CN3CCN(c4ccccn4)CC3)c2)cc1` stands -21.9% (inactive); under `CC1(C)CC(=O)C(/C=N/c2ncccc2C(=O)O)=C(O)C1`, -7.77% (inactive).
`CCOC(=O)c1ccc(NC(=O)Nc2cc(C)on2)cc1`: the “inhibition” value was -22.6% (inactive).
In the case of `COc1ccc(NC2=NC(=S)N(c3cccc(C)c3)C23CCCCC3)cc1`, the “inhibition” value is -30.8% (inactive).
To `CN(C)c1ccc(Nc2nc(-c3cccnc3)cs2)cc1` belongs 31% (inactive); to `CCC(CC)NC(=O)COC(=O)c1ccc(OCC(=O)Nc2ccccc2OC)c(OC)c1`, -12.6% (inactive); to `O=C(O)C1CCCN1S(=O)(=O)c1ccc2[nH]c(=O)c(=O)[nH]c2c1` (centres undefined), -21.6% (inactive).
`N=c1n(CCO)c2ccccc2n1Cc1ccc(Cl)cc1`: the “inhibition” value was 10.3% (inactive).
Under `N=c1n(Cc2ccc(Cl)cc2)c2ccccc2n1CC(O)c1ccco1` (centres undefined) stands 38.9% (inactive).
Under `N#CCC1c2ccccc2CCN1C(=O)Nc1ccc(Cl)cc1` (centres undefined) stands -25.1% (inactive); under `N/C(=N\c1nc2ccccc2o1)NC(=O)c1ccccc1F`, -4.05% (inactive); under `Cn1c(-c2ccc(N)cc2)nc2ccccc21`, -13.6% (inactive).
`CCCCCOc1ccc(NC(=O)C(=O)NCCC2=CCCCC2)cc1`: the “inhibition” value was -29% (inactive).
To `CN1/C(=C\C=N\NC(=O)c2ccccc2Br)C(C)(C)c2ccccc21` belongs 9.45% (inactive); to `CN1/C(=C/C2CC(=O)N(c3cccc4ccccc34)C2=O)C(C)(C)c2ccccc21` (centres undefined), 37.3% (inactive); to `C=CCNC(=O)c1ccc(N(C)S(=O)(=O)c2ccc(OC)cc2)cc1`, -4.35% (inactive).
To `CC(=O)Nc1nc(-c2ccc(Cl)cc2)nc(C)c1C(C)=O` belongs -23.7% (inactive).
Under `COC(=O)c1ccccc1NC(=O)NCc1ccc2c(c1)OCO2` stands -23.4% (inactive).
On to `c1ccc(-c2cnn3nnnc3n2)cc1`, for which the “inhibition” value is 1.88% (inactive).
Under `O=C(NCc1cccs1)Nc1cccs1` stands -33.1% (inactive).
To `CSc1nnc2c3c4c(sc3nc(-n3nc(C)cc3C)n12)COC(C)(C)C4` belongs -11.8% (inactive); to `CC(C)Cn1cnc2sc3c(c2c1=N)CCCC3`, -4.26% (inactive); to `Cn1c(NCc2cc(Br)ccc2O)nc2ccccc21`, -21.2% (inactive).
Under `COc1cc(/C=C2/SC(=S)N(CC(=O)Nc3cccnc3)C2=O)cc(OC)c1OC` stands -45.8% (inactive); under `CC1Cc2ccccc2N1C(=O)COC(=O)c1ccc(S(=O)(=O)N(C)C)cc1` (centres undefined), -26.3% (inactive).
Take `O=C(NC1CCCCC1)C(c1ccncc1)N(CC1CCCO1)C(=O)C(F)(F)F` (centres undefined): the “inhibition” value was 3.65% (inactive).
Turning to `CCn1nnc(-c2ccccc2NC(=O)c2ccc(-n3cnnn3)cc2)n1`, the “inhibition” value was -6.44% (inactive).
On to `Clc1cc(Br)ccc1OCCn1ccnc1`, for which the “inhibition” value was 11.8% (inactive).
To `c1ccc(COc2ccccc2CNCc2cccnc2)cc1` belongs -26% (inactive); to `CCCCNCCCOc1cccc(Cl)c1Cl`, 16.4% (inactive); to `O=C(COc1ccc(Br)cc1Cl)NC(=O)NCc1ccccc1`, -5.96% (inactive).
Regarding `CC(C)NCCCOc1ccc(Cl)cc1Br`, the “inhibition” value is 10.7% (inactive).
To `Clc1ccc(OCCCn2ccnc2)c(Br)c1` belongs 16.8% (inactive); to `CCN(Cc1ccccc1)C(=O)CN1C(=S)NC(C)(C)CC1C` (centres undefined), -9.86% (inactive).
Under `CCOC(=O)Nc1ccc(C)cc1C` stands -17.9% (inactive).
To `COC(=O)c1[nH]c2ccc(C)cc2c1NC(=O)Nc1ccc(OC)cc1` belongs -17.9% (inactive); to `O=C(/C=C/c1cccs1)N1CCN(Cc2ccc3c(c2)OCO3)CC1`, -15.1% (inactive); to `O=C(Nc1cccc2ccccc12)c1ccc(Cn2cc(Cl)cn2)cc1`, 0.25% (inactive).
`NC(=O)c1cnn(Cc2ccc(Cl)cc2)c1N`: the “inhibition” value was -17.2% (inactive).
Under `CN(C)c1ccnc(Oc2ccc(F)cc2)c1C#N` stands -16.6% (inactive); under `COc1ccc(CN=C2Nc3ccccc3CS2)cc1`, -0.21% (inactive); under `Fc1ccc(-c2n[nH]c(=S)n2/N=C/c2c[nH]c3ccccc23)cc1`, 12.6% (inactive).
With `O=C(N/N=C/c1cn(-c2ccccc2)nc1-c1ccc(F)cc1)c1ccc2c(c1)OCO2`, the “inhibition” value was 24.5% (inactive).
Consider `Cc1cc(=O)[nH]c(N/N=C/c2c[nH]c3ccccc23)n1`, for which the “inhibition” value is -27.2% (inactive).
On to `CCCCn1c(/N=C/c2c[nH]c3ccccc23)nc2ccccc21`, for which the “inhibition” value is 19.1% (inactive).
Under `Cc1c(NS(=O)(=O)c2ccccc2)c(=O)n(-c2ccccc2)n1C` stands -18.6% (inactive); under `Cc1ccc2nc(SCC(=O)NCc3ccco3)[nH]c2c1`, 0.53% (inactive).
To `Cc1cccc(Nc2nnc(SCC(=O)NC3CCCc4ccccc43)s2)c1` (centres undefined) belongs -3.06% (inactive); to `Nc1cc(Br)c(N)c(Br)c1`, -3.53% (inactive); to `CC(=O)Nc1c(O)nc(SCC(=O)N2CCN(c3ccc(F)cc3)CC2)[nH]c1=O`, -33.4% (inactive).
In the case of `CCOC(=O)CNS(=O)(=O)c1c(C)noc1C`, the “inhibition” value is -21.7% (inactive).
As to `CC1=C(C(=O)Nc2cccnc2)C(c2ccccn2)n2nnnc2N1` (centres undefined), the “inhibition” value was -1.7% (inactive).
Consider `Cc1ccc(-n2nnnc2SCC(=O)Nc2ncc(Cc3ccccc3Cl)s2)cc1`, for which the “inhibition” value is -23.2% (inactive).
To `Cc1ccc([N+](=O)[O-])cc1-c1ccc(/C=C(\C#N)c2[nH]nc(N)c2C#N)o1` belongs -2.4% (inactive); to `CCOC(=O)Cn1nnnc1C(C(C)C)N(Cc1cccs1)Cc1cc2cc(C)ccc2[nH]c1=O` (centres undefined), -3.99% (inactive); to `O=C(Nc1cnn(Cc2ccc(F)cc2)c1)c1cnccn1`, -15.5% (inactive).
With `Cc1ccc2cc(CN(CCO)Cc3nnnn3Cc3ccc(F)cc3)c(=O)[nH]c2c1`, the “inhibition” value is -11.4% (inactive).
Under `Cc1cc(/C=N/NC(N)=S)c(C)n1-c1ccc(Cl)c(Cl)c1` stands -8.78% (inactive); under `N#C/C=C(/N)c1ccc(Br)cc1`, 8.99% (inactive); under `Cc1ccc(/C=C/c2nnc(-c3ccc(C)cc3)o2)cc1`, 6.49% (inactive).
Under `O=C(c1[nH]ncc1-c1ccc(Cl)cc1)C1CO1` (centres undefined) stands -25.8% (inactive); under `O=C1c2ccccc2C(=O)N1CCCc1nc2ccccc2c(=O)n1Cc1ccco1`, -27.4% (inactive); under `CCn1c(=O)c2c(O)cc(=O)oc2c2ccccc21`, -11% (inactive).
For `COc1ccc(S(=O)(=O)n2ccc(-c3ccc(OCCN(C)c4ccccn4)cc3)n2)cc1`, the “inhibition” value was -26.2% (inactive).
As to `COC(=O)c1ccc(NC(=S)NCCc2cccc(C)c2)cc1`, the “inhibition” value is -15.9% (inactive).
Under `CCOC(=O)C1=C(c2ccccc2)NC(SC)=C(C#N)C1c1ccco1` (centres undefined) stands -18.8% (inactive).
Under `CC1OC(Nc2cccc3ccccc23)C(O)C(O)C1O` (centres undefined) stands -28.1% (inactive); under `Cc1nc2ccccc2n1CC(=O)N/N=C\C=C\c1ccccc1`, -17.8% (inactive); under `c1ccc(CNc2ncnc3ccccc23)cc1`, 37.4% (inactive).
In the case of `c1ccc(CN2CCN(c3nc(NCc4ccco4)c4ccccc4n3)CC2)cc1`, the “inhibition” value was 10.5% (inactive).
Under `Oc1ccccc1Nc1nc(NCc2ccco2)c2ccccc2n1` stands 33.4% (inactive); under `Cc1cccc(C(=O)NC(NCc2ccco2)C(Cl)(Cl)Cl)c1` (centres undefined), -36% (inactive).
To `COc1ccc(-c2csc(NCc3ccco3)n2)cc1` belongs 16.3% (inactive); to `Cc1ccc2[nH]c3c(NCc4ccco4)ncnc3c2c1`, -14.2% (inactive).
To `Cc1ccc(-c2nc(NCc3cccnc3)c3ccccc3n2)cc1` belongs 8.39% (inactive); to `COc1ccc(Nc2nc(NCc3ccco3)nc(N/N=C/c3ccccc3Cl)n2)cc1`, 10.1% (inactive).
